# Shown are actives, neighbours in structure and some others; about 3.1% of the full set was active somewhere.
# Mito fusion yeast = inhibitors of mitochondrial division or activators of mitochondrial fusion | Potency, µM (doses to about 46.1 µM), hits mostly activators | hit rate 0.23% among 320,000 | S. cerevisiae fusion-defective mutant growth rescue, CellTiterGlo 48 h | AID 485298; note: nearly all actives have a fitted effect of over 45% in size
#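 Yeast fusion mutant, YPEG (non-fermentable carbon), compound, 48 h at 37C non-permissive; CellTiterGlo added, 10 min RT, luminescence read. Rescued growth = division inhibition.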
# Nrf2 block = inhibitors of Nrf2 signaling; A549 ARE-Fluc reporter, luciferase luminescence, 18-24 h; Potency, µM (highest dose often 46 µM), hits mostly inhibitors; hit rate 2.1% among 360,000; AID 504444; note: nearly all actives have a fitted effect of over 60% in size
#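 A549 ARE_Fluc cells (5000/well, 5% FBS OPTI-MEM) pre-incubated 2 h, then treated with compounds 18-24 h at 37C/5% CO2 in concentration-response. CellTiter-Fluor viability read first; BugLite luciferase luminescence after 15 min at room temperature gives Nrf2 activity.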
# TrxR1 substrate = substrates of rat thioredoxin reductase 1; O89049; purified TrxR1 substrate turnover, NADPH consumption readout; Potency, µM (highest dose often 114 µM); hit rate 0.01% among 390,000; AID 588456; note: nearly all actives have a fitted effect of over 50% in size
#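 Rat TrxR1, dispensed at 90 nM, was prereduced with 400 uM NADPH (final) for 5 min at ~22 deg C, then incubated with compound 15 min before 400 uM selenite. A first-read NADPH fluorescence drop versus no-compound background flagged substrates.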
# mIDH1 inhibitor = blocks human mutant IDH1 R132H enzyme; Potency, µM (doses to about 76.6 µM), hits mostly inhibitors; O75874; hit rate 0.093% among 390,000; IDH1-R132H enzyme, NADPH consumption, diaphorase/resazurin fluorescence; note: nearly all actives have a fitted effect of over 65% in size
# Target sequence (O75874 whole entry R132H, stated change not applied): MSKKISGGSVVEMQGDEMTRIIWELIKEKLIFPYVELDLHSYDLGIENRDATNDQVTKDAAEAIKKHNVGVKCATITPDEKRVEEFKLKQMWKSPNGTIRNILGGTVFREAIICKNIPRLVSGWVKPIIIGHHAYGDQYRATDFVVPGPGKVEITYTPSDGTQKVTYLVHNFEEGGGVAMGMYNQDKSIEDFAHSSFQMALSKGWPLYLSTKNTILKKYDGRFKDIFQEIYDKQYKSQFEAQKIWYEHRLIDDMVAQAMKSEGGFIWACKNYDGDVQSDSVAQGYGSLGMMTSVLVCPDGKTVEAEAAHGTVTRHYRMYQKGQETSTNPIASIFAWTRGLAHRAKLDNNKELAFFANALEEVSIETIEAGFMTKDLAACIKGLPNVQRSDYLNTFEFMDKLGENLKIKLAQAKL
#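 IDH1-R132H (0.5 ug/mL) preincubated 30 min with compound, then NADPH (0.016 mM) and alpha-KG (2 mM) added; 80 min at RT, pH 7.5. Remaining NADPH coupled via diaphorase/resazurin to fluorescence (540/590 nm); concentration-response curves normalized to no-enzyme control.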
# TrxR1 inh = blocks rat thioredoxin reductase 1; O89049; recombinant rTrxR1, NADPH fluorescence consumption, selenite substrate; Potency, µM (highest dose often 114 µM), most hits filed as inhibitors; hit rate 1% among 390,000; AID 588453; note: nearly all actives have a fitted effect of over 65% in size
#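 Rat TrxR1 (90 nM in the dispensed reagent) was pre-reduced with 400 uM NADPH for 5 min at room temperature, then incubated with compound for 15 min. After 400 uM selenite was added, NADPH fluorescence (Ex 340/Em 450 nm) was followed for 8 min.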
# A549 tox = A549 cytotoxicity, counter-screen for Nrf2 inhibitors. AID 504648. A549 ARE-Fluc cells, CellTiter-Fluor viability, 18-24 h. hit rate 0.16% among 390,000. Potency, µM (titrated, usually from 46 µM), actives largely listed as inhibitors
#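 A549 ARE_Fluc cells in 5% FBS OPTI-MEM were exposed to compounds in concentration-response for 18-24 h at 37 deg C. Viability was read by CellTiter-Fluor fluorescence (Ex 405/Em 525) after 30 min, before the luciferase read.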
# A number is an active result; – = inactive; ? = inconclusive; · = not tested or not shown; ! = a repeat was not active; [ ] = dose if it differs, or a comment. Calls come from the whole dose curve; as a rule, active = well fitted curve in the direction sought with a large enough effect; inconclusive = small, poorly fitted or top-dose-only effect, or another doubt; inactive = no such curve, though single readings can be large; an effect the other way counts as inactive or inconclusive.
SMILES,Mito fusion yeast,Nrf2 block,TrxR1 substrate,mIDH1 inhibitor,TrxR1 inh,A549 tox
Cc1ncc(C[n+]2csc(CCO)c2C)c(N)n1,–,15µM!,–,–,–,?
COc1cc(OC)cc(C(=O)N2CCN(C(=O)COc3ccccc3)CC2)c1,·,–,–,–,–,–
CCOc1ccc(-c2c(C(=O)N/N=C/c3cccs3)nnn2-c2nonc2N)cc1,–,12µM,–,–,–,–
CC(=O)N1N=C(c2cccs2)CC1c1ccc(Br)cc1 (stereo not drawn),–,–,–,–,–,–
COc1ccc(OC)c(CCNc2nc3cc(OC)c(OC)cc3c3nc(-c4cccnc4)nn23)c1,·,–,–,–,–,–
CCOc1cccc(-c2c(C(=O)N/N=C/c3sccc3C)nnn2-c2nonc2N)c1,–,16µM,–,–,–,–
COc1ccc(NC(=O)Cn2nnc(C(=O)NCc3ccccc3Cl)c2N)cc1Cl,·,–,–,–,–,–
Cc1[nH]c2ccccc2c1C(=O)CN1CCC(C)CC1,–,–,–,–,35µM,–
Cc1ccc(NC(=O)C2CCCN(c3ncnc4onc(C)c34)C2)cc1Cl (stereo not drawn),·,13µM,–,–,–,?
Cn1cc(C(=O)c2ccc(Cl)cc2Cl)cc1C(=O)N/N=C(\N)COc1ccc(Cl)cc1Cl,–,21µM,–,–,–,?
Brc1cccc[n+]1CCCCCC[n+]1ccccc1Br,·,·,–,·,?,·
CC(=O)c1cccc(NC(=O)CSc2nc3ccccc3nc2Cc2ccc(F)cc2)c1,·,·,–,–,–,–
O=c1sc(/C=N/Nc2ccccc2)c(Cl)n1Cc1ccccc1,–,?,–,–,13µM,–
O=C(NCCc1ccccc1)[C@@H]1CC=C[C@@H]2CCN(C3CC3)C(=O)[C@@H]21,·,·,–,·,–,·
CC(C)C[C@@H](CN1CCCC1CN1C(=S)NC[C@@H]1Cc1ccc(O)cc1)N1C[C@H](Cc2ccc(O)cc2)N(CC2CCCCCC2)C1=S (stereo partly drawn),·,21µM,–,–,–,–
Cc1ccccc1NC(=O)c1c(NC(=O)c2ccccc2)sc2c1CCC2,·,–,–,·,–,–
COc1ccc(CNC(=O)c2ccc3c(=O)n4c(nc3c2)CCCCC4)cc1OC,–,6.5µM,–,–,–,–
CCCS(=O)(=O)c1nc(S(=O)(=O)c2ccc(C)cc2)c(NC(C)c2ccccc2)s1 (stereo not drawn),·,–,–,·,35.5µM,–
Cc1ccc(OCCN2CCN(C(=O)CCC(=O)Nc3nnc(CC(C)C)s3)CC2)cc1,–,10µM,–,–,–,–
COc1cc(Cl)c(S(=O)(=O)N2CCN(c3c(C)cccc3C)CC2)cc1Cl,·,–,–,–,–,–
CN(c1ccccc1)P(=O)(N(C)c1ccccc1)N(C)c1ccccc1,–,16µM,–,–,–,?
CCOC(=O)C1CCN(CC(=O)c2c(C)[nH]c3ccccc23)CC1,–,–,–,–,–,–
CN(C)S(=O)(=O)c1ccc2c(c1)nc(CCC(=O)NCC1CCCCC1)n2C,–,–,–,–,–,–
Cc1ccc(CNc2nc3c([nH]2)c(=O)n(C)c(=O)n3C)cc1,–,9.2µM,–[2.29 µM],–,–,–
C=CCN1CC[C@@H](O)C(=C)S1(=O)=O,·,·,–,·,–,·
SMILES,Mito fusion yeast,Nrf2 block,TrxR1 substrate,mIDH1 inhibitor,TrxR1 inh,A549 tox
CC(C)NS(=O)(=O)c1cc(C(F)(F)F)ccc1/C=C/C(=O)O,·,·,–,·,?,·
Cc1cc(C)c(NC(=O)COCc2cc(-c3cccs3)on2)c(C)c1,·,–,–,–,–,–
O=C(Nc1ccc(OC(F)(F)F)cc1)c1ccc2nccnc2c1,–,13µM,–,–,–,?
Cn1nnnc1Sc1ncnc2scc(I)c12,·,–,·,·,·,?
N#C/C(=C\c1ccc(N2CCOCC2)o1)c1ccccc1,–,?,–,–,3.5µM,–
Cc1cccc(NS(=O)(=O)c2ccc(C)c(C(=O)NC3CCN(Cc4ccccc4)CC3)c2)c1,·,8.2µM,–,–,–,–
COC(=O)c1ccc2c(c1)C(C)(C)C(/C=C/c1ccc(OC)c(OC)c1OC)=[N+]2C,–,16.4µM,–,?,–,?

# From PubChem
